Measurements from the supplement of paper PMC6555819.

Tested on: VDR:RXRa (NR concentration 270 nM, RXRa partner concentration 90 nM)
Experiment: PBM binding z-score (relative to random genomic background probes); higher = stronger binding; sequences stand for … in GC…GCGATTGACAGCGTAGAATGAAGG
Experimental: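 Protein-binding microarray (Agilent 4x180K custom design, double-stranded 60-nt probes: 5' GC cap, 34-nt variable region, 24-nt constant primer region; full probe sequence given). Purified or IVT nuclear receptor:RXRα heterodimers (3:1 NR:RXRα, mostly 270:90 nM) or homodimers were incubated for 1 h in PBS with 2% milk and no ligand, then detected with Alexa488 antibodies. Fluorescence from o1-orientation probes (~5 replicates averaged) was converted to z-scores against 500 random hg19 background probes. Variable regions are seed direct-repeat (DR0–DR5) sites, all their single-nucleotide variants and half-site ablations.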

Sequence | PBM binding z-score
TTTTGTAGATCAAGCAGGTTAAGAAAGCCTGAGT | 0.649
ATCGAAAGGTCGCCGAGGTGAGTATACACCGTTT | 5.39
ATCTCTAGGTAAAAGTTCAATGAATCCCGAGGAT | 2.25
CGTCAAAGTTCAACTACGGTAACGTAAAGCACGC | 4.19
AGAATGAGGTTATTACGATCAGGGAATTGCGGTC | 1.99
TCATATAGGGAAAAGGTGAAAGTCGGTGTGGTAA | 1.29
GCTGCTCGGTCAGGTTGGTCAGCTAACGGGTACG | -0.457
TCGAGTAGGTTACCAATGGGACATTCAGCTTTCT | -0.0477
GCGACTGGGGCAAAGCAGTTTACCATAAGGTTGG | 0.278
TCTTGTAGATCGAAGGTTAAGAAAGCCGAAGCCT | 0.313
TCGAGTAGGTTAGCGGCATTCAGAATGGCGTCGA | -0.635
CCGACTAGGGCAAAGGTTACCATACTCAGTACGA | 1.61
CCTATTAGTCGACCATAAGGGCAACCGAAGCTCG | 0.145
TCTGCTACGTCAACGATGGTCAGCTAATCTGCTA | -0.548
CCGACTGGGGCAGAAAGATTACCATACCATCCGG | -0.535
GCTTGTAGACCAAGGTTAAGAAAGACTAAGCTAA | 0.0143
TCTACTAGTTGATTAGGGCAACCGAAACAGCGGA | 0.208
ATCGCTAGGTAACCAAGTTCAGTGAATGCCGAAC | 3.74
AGTCAAAGTGCAGGACGAGGTAACGTAAAGCACG | -0.0485
TAGCCTAGGTCATTCAGGGGCGAGTATAGAAAGC | 4.57

Sequence | PBM binding z-score
GCCATTAGTTGAAAGGGCAACCGAATGATTCTCG | 0.274
CGTCCAAGGTCAAGGTCAGTGAGAGAGACTCGAA | 4.84
GCCGCTAGGTCAACTGATGGTCAGCTAAAGCTCG | 1.45
CGTCCAAGGTCAGCAGGTCGGTGAAAGCGACGTG | 3.71
CGAACTAGGTCACAGAGGTCAAAGTCCGTGCGTA | 8.3
CCTACTGGGCCAAAGATCATTGATTCCAATGCTC | -0.31
CCAGACAGGTGAGAAGGTAACTCCGCCTCGATTA | -0.335
TCATATAGGTAAACAGGTGATAGTCCGTAAGTTA | 0.955
CGAACTAGGTCTAGGACAGTGAATCTCCGCACGC | -0.692
TCTGCTAGATCAACGATGGTCAGCTAATCTGCTA | -0.489
CGTCCAAGGTCATAGGAGGTCAGTGATGACAGAT | 6.43
ATATATAGGTTAGCTGGGGTCATTCAGACTAGGC | 6.61
CCAGAGAGGTGAAAGGTAACTCAGTCTGGTACGC | 1.64
TCATATAGGTAAAAGGTGAAAGGCGGTGTGGTAA | 1.39
ACAGACAGGTGATGAAGATAACTCAGGCTATCAT | -0.422
AGAATGAGGTTAAGATCAGGGAGACAGAATACAT | 1.24
CGTCCAAGGTCATAGGAGGTCAGGGAAGACAGAT | 6.49
CCGACTGGGGCAATGTTACCATAACGCACAGCCA | -0.586
TTGAGTAGGTTACCAATGGGGCATTCAGCTTTCT | 0.365
GCTGCCAGGTCAGGTTGGTCAGCTAACGGGTACG | 1.03
